# Measurements: the supplement of paper PMC8728848
# Only a selection was taken, and the strongest signals are over-represented in it overall.
# B1: CvGal2 (Crassostrea virginica) (protein)
# chain: MGSSHHHHHHSSGLVPRGSHMRIREAGKRKDTTKVYQIPDGLFPGQQVMLRGRVPWGSKSFSINFSATPRMGEGDILFHLNPRPSEGVCIRNALLNGSWGAEEKWQPYFPFDDGRSFSVKIEVTNDAFRTFVNGRPFVDFLHRTDFRAGKYLTLREGAEYYDVIFQSKPNIPLTTAIHNGMRIGKTIRIRGMCTAQDGFAINFNDNRNNIYFHFNARPAQRTVVRNSYFGSWGNEETAISKEFPFYPFLYFYASFVCMEDKFAVYVNDEHFIDFAHRGNPNNISVLQIKGSVNVLDTECLEPMGEDAMTEVDSGLENGDLFVLNGLMTERGKTFAVNFLNGFTENDDIALHFNPRKSTGEVVLNSRYGGAWQSEEKVALPGVFWSNRPLQVKVETKRNKFKIYVNGVDLAKYKIRGNVEDVHAVQVKGDVFLLETLLLKRLMKPVWERLTGGIRPGTWVTLQGTPKKNWQQFVVNFALDDTLDGDIAFHFNVRRGARQVVRNHRQSGAWGREETVTPFFAFDSEATFEIVFFVKEEKFLIYFNGKLFFEFVHRVPVERITHIYMDGDCNFYEPEVVI
# What was measured:
# Assay in all cases: glycan array binding signal (z-score within array); higher = stronger binding
# Settings in all cases: glycan notation: IUPAC condensed, linker removed
# [1] = biological target: Fuc(a1-2)Gal(b1-3)GalNAc(a1-3)[Fuc(a1-2)]Gal(b1-4)GlcNAc
# Procedure, shortened: (§1)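 The binding signal is a Z-score computed within each array. Data were drawn from 3228 arrays in the Consortium for Functional Glycomics database, restricted to those with a known protein sequence. Scores were averaged over arrays of the same protein sequence at different concentrations or buffers, and over linkers, and negative values can be taken as non-binding.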
# [2] = biological target: Fuc(a1-2)[Gal(a1-3)]Gal(b1-3)GlcNAc(b1-2)Man(a1-3)[Fuc(a1-2)[Gal(a1-3)]Gal(b1-3)GlcNAc(b1-2)Man(a1-6)]Man(b1-4)GlcNAc(b1-4)GlcNAc
# Procedure, shortened: as §1
# [3] = biological target: Fuc(a1-2)[Gal(a1-3)]Gal(b1-4)Glc
# Procedure, shortened: as §1
# [4] = biological target: Fuc(a1-2)[Gal(a1-3)]Gal(b1-4)GlcNAc
# Procedure, shortened: as §1
# [5] = biological target: Fuc(a1-2)[Gal(a1-3)]Gal(b1-4)GlcNAc(b1-2)Man(a1-3)[Fuc(a1-2)[Gal(a1-3)]Gal(b1-4)GlcNAc(b1-2)Man(a1-6)]Man(b1-4)GlcNAc(b1-4)GlcNAc
# Procedure, shortened: as §1
# [6] = biological target: Fuc(a1-2)[GalNAc(a1-3)]Gal(b1-3)GlcNAc(b1-2)Man(a1-3)[Fuc(a1-2)[GalNAc(a1-3)]Gal(b1-3)GlcNAc(b1-2)Man(a1-6)]Man(b1-4)GlcNAc(b1-4)GlcNAc
# Procedure, shortened: as §1
# [7] = biological target: Fuc(a1-2)[GalNAc(a1-3)]Gal(b1-3)GlcNAc(b1-3)GalNAc
# Procedure, shortened: as §1
# [8] = biological target: Fuc(a1-2)[GalNAc(a1-3)]Gal(b1-4)GlcNAc(b1-2)Man(a1-3)[Fuc(a1-2)[GalNAc(a1-3)]Gal(b1-4)GlcNAc(b1-2)Man(a1-6)]Man(b1-4)GlcNAc(b1-4)[Fuc(a1-6)]GlcNAc
# Procedure, shortened: as §1
# [9] = biological target: Fuc(a1-2)[GalNAc(a1-3)]Gal(b1-4)GlcNAc(b1-3)Gal(b1-4)GlcNAc
# Procedure, shortened: as §1
# [10] = biological target: Fuc(a1-2)[GalNAc(a1-3)]Gal(b1-4)GlcNAc(b1-3)Gal(b1-4)GlcNAc(b1-3)Gal(b1-4)GlcNAc
# Procedure, shortened: as §1
# [11] = biological target: Fuc(a1-2)[GalNAc(a1-3)]Gal(b1-4)GlcNAc(b1-3)[Fuc(a1-2)[GalNAc(a1-3)]Gal(b1-4)GlcNAc(b1-6)]GalNAc
# Procedure, shortened: as §1
# [12] = biological target: Fuc(a1-2)[GalNAc(a1-3)]Gal(b1-4)[Fuc(a1-3)]GlcNAc(b1-3)GalNAc
# Procedure, shortened: as §1
# [13] = biological target: Fuc(a1-3)[Gal3S(b1-4)]GlcNAc
# Procedure, shortened: as §1
# [14] = biological target: Gal(b1-3)Gal(b1-4)GlcNAc
# Procedure, shortened: as §1
# [15] = biological target: Gal(b1-3)GalNAc(a1-3)[Fuc(a1-2)]Gal(b1-4)Glc
# Procedure, shortened: as §1
# [16] = biological target: Gal(b1-3)GalNAc(a1-3)[Fuc(a1-2)]Gal(b1-4)GlcNAc
# Procedure, shortened: as §1
# [17] = biological target: Gal(b1-3)GlcNAc(b1-3)Gal(b1-4)GlcNAc(b1-3)Gal(b1-4)GlcNAc(b1-2)[Gal(b1-3)GlcNAc(b1-3)Gal(b1-4)GlcNAc(b1-3)Gal(b1-4)GlcNAc(b1-6)]Man(a1-6)[Gal(b1-3)GlcNAc(b1-3)Gal(b1-4)GlcNAc(b1-3)Gal(b1-4)GlcNAc(b1-2)Man(a1-3)]Man(b1-4)GlcNAc(b1-4)[Fuc(a1-6)]GlcNAc
# Procedure, shortened: as §1
# [18] = biological target: Gal(b1-3)GlcNAc(b1-3)Gal(b1-4)GlcNAc(b1-6)[Gal(b1-3)GlcNAc(b1-3)]Gal(b1-4)Glc
# Procedure, shortened: as §1
# [19] = biological target: Gal(b1-3)[Fuc(a1-4)]GlcNAc(b1-2)Man(a1-3)[Gal(b1-3)[Fuc(a1-4)]GlcNAc(b1-2)Man(a1-6)]Man(b1-4)GlcNAc(b1-4)[Fuc(a1-6)]GlcNAc
# Procedure, shortened: as §1
# [20] = biological target: Gal(b1-4)GlcNAc(b1-2)Man(a1-3)[GlcNAc(b1-2)Man(a1-6)]Man(b1-4)GlcNAc(b1-4)GlcNAc
# Procedure, shortened: as §1
# [21] = biological target: Gal(b1-4)GlcNAc(b1-3)Gal(b1-4)GlcNAc(b1-2)Man(a1-3)[Gal(b1-4)GlcNAc(b1-3)Gal(b1-4)GlcNAc(b1-2)Man(a1-6)]Man(b1-4)GlcNAc(b1-4)[Fuc(a1-6)]GlcNAc
# Procedure, shortened: as §1
# [22] = biological target: Gal(b1-4)GlcNAc(b1-3)Gal(b1-4)GlcNAc(b1-3)Gal(b1-4)GlcNAc(b1-3)Gal(b1-4)GlcNAc(b1-2)Man(a1-3)[Gal(b1-4)GlcNAc(b1-3)Gal(b1-4)GlcNAc(b1-3)Gal(b1-4)GlcNAc(b1-3)Gal(b1-4)GlcNAc(b1-2)Man(a1-6)]Man(b1-4)GlcNAc(b1-4)[Fuc(a1-6)]GlcNAc
# Procedure, shortened: as §1
# [23] = biological target: Gal3S(b1-4)Glc6S
# Procedure, shortened: as §1
# [24] = biological target: GalNAc4S6S(b1-4)GlcNAc
# Procedure, shortened: as §1
# [25] = biological target: GlcA(b1-3)GlcNAc
# Procedure, shortened: as §1
binder,measurement,setting,value
B1,glycan array binding signal (z-score),[1],4.44
same,glycan array binding signal (z-score),[2],5.23
same,glycan array binding signal (z-score),[3],4.03
same,glycan array binding signal (z-score),[4],2.16
same,glycan array binding signal (z-score),[5],7.14
same,glycan array binding signal (z-score),[6],4.12
same,glycan array binding signal (z-score),[7],0.97
same,glycan array binding signal (z-score),[8],3.72
same,glycan array binding signal (z-score),[9],3.77
same,glycan array binding signal (z-score),[10],4.33
same,glycan array binding signal (z-score),[11],6.77
same,glycan array binding signal (z-score),[12],-0.333
same,glycan array binding signal (z-score),[13],-0.329
same,glycan array binding signal (z-score),[14],0.538
same,glycan array binding signal (z-score),[15],3.35
same,glycan array binding signal (z-score),[16],4.05
same,glycan array binding signal (z-score),[17],2.77
same,glycan array binding signal (z-score),[18],4.4
same,glycan array binding signal (z-score),[19],-0.33
same,glycan array binding signal (z-score),[20],-0.329
same,glycan array binding signal (z-score),[21],-0.175
same,glycan array binding signal (z-score),[22],-0.126
same,glycan array binding signal (z-score),[23],0.689
same,glycan array binding signal (z-score),[24],-0.33
same,glycan array binding signal (z-score),[25],-0.318
